Test results: the supplement of paper PMC11732987, “Enantioselective OTUD7B fragment discovery through chemoproteomics screening and high-throughput optimisation” (Communications Chemistry, 2025)

Tests used:
Assay in all cases: log2 ratio of Biotin-Ahx-Ub-VS probe labelling (fragment/DMSO); higher = less target engagement (more negative = stronger competition), active = hit call of the paper (q ≤ 0.05, log2 ratio ≤ -1)
Conditions in all cases: compound concentration: 200 uM; treatment time: 3 h
[1] = biological target: T1, OTUD6B (UniProt Q8N6M0)
T1 sequence (whole entry): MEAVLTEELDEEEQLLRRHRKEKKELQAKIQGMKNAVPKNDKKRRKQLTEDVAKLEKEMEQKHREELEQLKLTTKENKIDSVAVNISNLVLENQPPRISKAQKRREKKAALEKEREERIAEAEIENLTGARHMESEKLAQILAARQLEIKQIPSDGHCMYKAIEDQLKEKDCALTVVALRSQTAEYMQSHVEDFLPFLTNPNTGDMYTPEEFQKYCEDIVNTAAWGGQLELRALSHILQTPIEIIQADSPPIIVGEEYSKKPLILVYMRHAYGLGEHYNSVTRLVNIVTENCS
Procedure, shortened: (§1)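 HEK293T lysate (495 µg per sample, in Tris/CHAPS/IGEPAL buffer with protease inhibitors) was treated in triplicate with fragment at 200 µM or with DMSO for 3 h. It was then treated with Biotin-Ahx-Ub-VS (0.5 µM final) for 1 h. Labelled DUBs were NeutrAvidin-enriched, digested with LysC and trypsin, and run by diaPASEF LC-MS/MS. Spectronaut label-free quantities were global-median-normalised. Values are average log2 ratios fragment/DMSO by unpaired t-test, using proteins with ≥2 unique peptides.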

[2] = biological target: T2, OTUD7B (UniProt Q6GQQ9)
T2 sequence (whole entry): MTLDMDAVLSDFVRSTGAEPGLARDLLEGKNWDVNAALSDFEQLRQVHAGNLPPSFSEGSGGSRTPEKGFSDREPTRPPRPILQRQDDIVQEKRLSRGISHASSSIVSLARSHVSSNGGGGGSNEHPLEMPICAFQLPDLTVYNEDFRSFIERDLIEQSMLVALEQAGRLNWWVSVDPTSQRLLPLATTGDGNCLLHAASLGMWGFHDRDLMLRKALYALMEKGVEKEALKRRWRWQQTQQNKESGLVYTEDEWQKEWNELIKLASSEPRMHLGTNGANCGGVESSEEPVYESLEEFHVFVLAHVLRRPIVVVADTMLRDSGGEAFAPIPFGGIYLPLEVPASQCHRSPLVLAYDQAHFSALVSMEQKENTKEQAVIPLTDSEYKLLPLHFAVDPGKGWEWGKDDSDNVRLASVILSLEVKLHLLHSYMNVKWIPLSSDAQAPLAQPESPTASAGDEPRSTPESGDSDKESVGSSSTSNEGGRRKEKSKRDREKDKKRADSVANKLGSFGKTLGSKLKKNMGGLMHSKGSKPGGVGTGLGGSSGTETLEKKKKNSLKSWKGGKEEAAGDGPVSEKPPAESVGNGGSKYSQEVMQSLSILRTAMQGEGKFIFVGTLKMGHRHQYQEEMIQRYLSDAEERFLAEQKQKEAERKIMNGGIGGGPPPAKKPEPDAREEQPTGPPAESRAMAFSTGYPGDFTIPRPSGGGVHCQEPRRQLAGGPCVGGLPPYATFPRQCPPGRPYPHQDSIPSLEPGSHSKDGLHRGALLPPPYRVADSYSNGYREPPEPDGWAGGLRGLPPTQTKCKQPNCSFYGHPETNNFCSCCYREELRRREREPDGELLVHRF
Procedure, shortened: as §1

[3] = biological target: PRPF8 (UniProt Q6P2Q9)
Procedure, shortened: as §1

[4] = biological target: T3, PSMD7 (UniProt P51665)
T3 sequence (whole entry): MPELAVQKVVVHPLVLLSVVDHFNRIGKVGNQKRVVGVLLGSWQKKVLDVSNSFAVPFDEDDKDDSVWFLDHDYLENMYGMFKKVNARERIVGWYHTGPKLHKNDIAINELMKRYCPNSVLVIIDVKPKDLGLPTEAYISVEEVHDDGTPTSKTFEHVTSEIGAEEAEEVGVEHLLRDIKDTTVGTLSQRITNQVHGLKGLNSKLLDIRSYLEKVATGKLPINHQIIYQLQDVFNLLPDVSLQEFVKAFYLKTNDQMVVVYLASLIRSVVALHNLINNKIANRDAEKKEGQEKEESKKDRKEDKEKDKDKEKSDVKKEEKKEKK
Procedure, shortened: as §1

[5] = biological target: UCHL1 (UniProt P09936)
UCHL1, sequence (P09936 whole entry, looked up): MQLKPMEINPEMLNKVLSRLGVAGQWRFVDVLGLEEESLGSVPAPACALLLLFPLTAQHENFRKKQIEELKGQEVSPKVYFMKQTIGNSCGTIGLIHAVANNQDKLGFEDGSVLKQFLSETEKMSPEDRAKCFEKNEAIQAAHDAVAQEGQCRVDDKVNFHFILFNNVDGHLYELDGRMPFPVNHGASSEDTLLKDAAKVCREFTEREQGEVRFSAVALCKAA
Procedure, shortened: as §1

[6] = biological target: T4, UCHL3 (UniProt P15374)
T4 sequence (whole entry): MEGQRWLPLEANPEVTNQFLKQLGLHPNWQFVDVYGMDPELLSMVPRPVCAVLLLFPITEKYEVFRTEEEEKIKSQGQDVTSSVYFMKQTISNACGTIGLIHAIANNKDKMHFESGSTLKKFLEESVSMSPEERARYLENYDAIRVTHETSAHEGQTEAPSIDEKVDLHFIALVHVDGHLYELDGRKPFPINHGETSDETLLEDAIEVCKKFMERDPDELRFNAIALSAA
Procedure, shortened: as §1

[7] = biological target: T5, UCHL5 (UniProt Q9Y5K5)
T5 sequence (whole entry): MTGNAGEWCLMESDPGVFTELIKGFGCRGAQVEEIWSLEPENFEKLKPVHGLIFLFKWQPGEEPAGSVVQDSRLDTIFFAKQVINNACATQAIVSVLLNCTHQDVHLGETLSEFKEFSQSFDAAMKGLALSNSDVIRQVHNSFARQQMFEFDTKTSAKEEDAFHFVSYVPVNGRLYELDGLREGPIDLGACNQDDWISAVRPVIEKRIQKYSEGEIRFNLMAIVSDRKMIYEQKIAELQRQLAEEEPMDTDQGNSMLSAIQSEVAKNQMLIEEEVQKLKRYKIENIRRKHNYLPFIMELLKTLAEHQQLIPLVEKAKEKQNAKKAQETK
Procedure, shortened: as §1

[8] = biological target: USP10 (UniProt Q14694)
USP10, sequence (Q14694 whole entry): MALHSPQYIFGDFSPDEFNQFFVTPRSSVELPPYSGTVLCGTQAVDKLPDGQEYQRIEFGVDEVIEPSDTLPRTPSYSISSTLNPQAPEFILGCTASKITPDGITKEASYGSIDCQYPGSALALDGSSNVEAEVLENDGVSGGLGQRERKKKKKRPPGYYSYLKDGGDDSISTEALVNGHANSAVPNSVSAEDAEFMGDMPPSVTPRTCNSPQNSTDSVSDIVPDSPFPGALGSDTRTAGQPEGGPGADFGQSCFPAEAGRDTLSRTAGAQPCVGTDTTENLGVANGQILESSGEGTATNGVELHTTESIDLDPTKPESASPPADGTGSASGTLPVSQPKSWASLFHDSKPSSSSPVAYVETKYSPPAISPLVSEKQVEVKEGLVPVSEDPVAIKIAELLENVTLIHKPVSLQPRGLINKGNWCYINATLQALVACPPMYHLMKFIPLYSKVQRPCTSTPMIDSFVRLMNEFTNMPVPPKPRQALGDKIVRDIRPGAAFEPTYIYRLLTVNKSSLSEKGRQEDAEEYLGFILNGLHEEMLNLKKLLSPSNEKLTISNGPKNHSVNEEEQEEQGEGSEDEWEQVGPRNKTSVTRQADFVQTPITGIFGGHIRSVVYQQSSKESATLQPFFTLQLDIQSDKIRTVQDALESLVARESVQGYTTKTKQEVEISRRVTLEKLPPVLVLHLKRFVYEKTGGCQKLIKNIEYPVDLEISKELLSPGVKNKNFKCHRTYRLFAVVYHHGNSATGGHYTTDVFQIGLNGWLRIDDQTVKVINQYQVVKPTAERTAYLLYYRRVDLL
Procedure, shortened: as §1

[9] = biological target: T6, USP15 (UniProt Q9Y4E8)
T6 sequence (whole entry): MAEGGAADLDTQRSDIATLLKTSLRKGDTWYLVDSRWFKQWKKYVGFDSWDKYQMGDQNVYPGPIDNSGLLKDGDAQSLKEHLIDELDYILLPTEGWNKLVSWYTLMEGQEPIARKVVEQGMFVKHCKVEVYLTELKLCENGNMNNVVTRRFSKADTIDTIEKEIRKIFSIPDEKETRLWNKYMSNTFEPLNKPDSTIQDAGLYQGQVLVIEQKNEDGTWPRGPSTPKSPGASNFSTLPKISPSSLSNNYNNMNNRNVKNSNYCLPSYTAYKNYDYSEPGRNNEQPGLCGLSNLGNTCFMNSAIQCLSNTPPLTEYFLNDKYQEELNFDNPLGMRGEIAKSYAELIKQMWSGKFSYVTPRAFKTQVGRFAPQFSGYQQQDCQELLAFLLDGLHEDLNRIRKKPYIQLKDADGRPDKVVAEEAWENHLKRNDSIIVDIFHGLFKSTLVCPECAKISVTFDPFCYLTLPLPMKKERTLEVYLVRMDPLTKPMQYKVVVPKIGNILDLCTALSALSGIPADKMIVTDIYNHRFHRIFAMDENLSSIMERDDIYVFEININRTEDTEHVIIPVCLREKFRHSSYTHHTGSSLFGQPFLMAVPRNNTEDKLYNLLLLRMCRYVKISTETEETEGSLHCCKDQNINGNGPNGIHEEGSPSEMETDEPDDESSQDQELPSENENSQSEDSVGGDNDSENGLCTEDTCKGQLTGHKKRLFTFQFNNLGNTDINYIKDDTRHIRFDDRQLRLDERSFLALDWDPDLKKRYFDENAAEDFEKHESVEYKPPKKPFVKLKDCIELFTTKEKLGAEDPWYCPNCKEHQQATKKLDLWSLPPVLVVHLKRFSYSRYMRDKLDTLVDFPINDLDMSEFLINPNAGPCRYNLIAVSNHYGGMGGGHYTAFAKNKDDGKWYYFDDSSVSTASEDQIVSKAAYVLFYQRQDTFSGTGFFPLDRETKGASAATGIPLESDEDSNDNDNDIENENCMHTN
Procedure, shortened: as §1

[10] = biological target: USP16 (UniProt Q9Y5T5)
USP16, sequence (Q9Y5T5 whole entry, looked up): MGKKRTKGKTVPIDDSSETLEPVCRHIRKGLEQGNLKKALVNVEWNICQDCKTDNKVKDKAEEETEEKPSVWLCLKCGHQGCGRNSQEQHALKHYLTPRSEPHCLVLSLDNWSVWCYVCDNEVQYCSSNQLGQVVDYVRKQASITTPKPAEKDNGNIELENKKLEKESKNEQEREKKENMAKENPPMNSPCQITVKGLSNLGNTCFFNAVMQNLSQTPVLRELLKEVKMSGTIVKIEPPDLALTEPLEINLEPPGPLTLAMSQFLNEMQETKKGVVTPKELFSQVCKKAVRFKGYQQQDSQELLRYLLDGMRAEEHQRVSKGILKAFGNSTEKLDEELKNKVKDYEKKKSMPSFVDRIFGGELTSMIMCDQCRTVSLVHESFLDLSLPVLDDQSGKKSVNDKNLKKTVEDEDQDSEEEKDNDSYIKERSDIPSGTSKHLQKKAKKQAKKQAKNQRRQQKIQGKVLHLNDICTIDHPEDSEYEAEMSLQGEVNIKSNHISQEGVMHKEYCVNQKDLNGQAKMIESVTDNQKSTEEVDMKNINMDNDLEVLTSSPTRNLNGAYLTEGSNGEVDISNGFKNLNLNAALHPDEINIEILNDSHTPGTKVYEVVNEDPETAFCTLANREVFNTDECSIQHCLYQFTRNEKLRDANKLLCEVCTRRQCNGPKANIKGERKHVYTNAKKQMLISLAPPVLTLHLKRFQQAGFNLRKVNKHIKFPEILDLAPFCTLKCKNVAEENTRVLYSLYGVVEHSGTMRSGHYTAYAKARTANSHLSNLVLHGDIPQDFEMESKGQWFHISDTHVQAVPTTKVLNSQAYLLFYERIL
Procedure, shortened: as §1

Measured: log2 ratio of Biotin-Ahx-Ub-VS probe labelling

Cc1ccc(C)c(Oc2ccc(CNC(=O)CCl)cn2)c1.Cl
active: [2] -1.04 | [5] -1.3 | [6] -1.04
inactive: [1] -0.139 | [3] -0.126 | [4] -0.306 | [7] -0.435 | [8] -0.166 | [9] -0.359 | [10] -0.0509
